Screening data deposited in PubChem by National Center for Advancing Translational Sciences (NCATS).
Tb PFK inh: qHTS Assay to Find Inhibitors of T. brucei phosphofructokinase. Potency, µM (highest dose often 57.5 µM), usual class: inhibitors. 0.17% of 330,000 active. ATP-dependent 6-phosphofructokinase (Trypanosoma brucei brucei), O15648. T. brucei PFK, ADP-Glo luminescence; further: nearly all actives have a fitted effect of over 60% in size
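Activity is normalized to no-enzyme wells (full inhibition) and 1.25 nM enzyme wells (no inhibition). Reaction: 0.5 mM F6P, 0.1 mM ATP, 45 min RT, ADP-Glo luminescence; concentration-response curves fitted and classed by quality.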
PLK1 PBD inh: qHTS for Inhibitors of PLK1-PDB (polo-like kinase 1 - polo-box domain): Primary Screen; 2.8% of 360,000 active; Serine/threonine-protein kinase PLK1 (Homo sapiens), P53350; Plk1 PBD binding of FITC phosphopeptide, fluorescence polarization; Potency, µM, hits mostly inhibitors; AID 720504, 2013; further: series mostly up to about 57 µM; nearly all actives have a fitted effect of over 65% in size
Pin1 inh: qHTS Assay to Find Inhibitors of Pin1 | Potency, µM (highest dose often 115 µM), hits mostly inhibitors | AID 504891, 2011 | 0.009% of 390,000 active | Peptidyl-prolyl cis-trans isomerase NIMA-interacting 1 (Homo sapiens), Q13526 | Pin1 FP peptide displacement, HiFluor488, 10 min; active means well fitted inhibition curve with a large enough effect in the polarisation, with a control signal flat, not every such curve was filed as active; inconclusive means small, poorly fitted or top-dose-only effect, or effect the other way, or a change in a side signal; inactive means no such curve, though single readings can be large or run the other way; the % refers to the polarisation
Target sequence (Q13526 whole entry, looked up): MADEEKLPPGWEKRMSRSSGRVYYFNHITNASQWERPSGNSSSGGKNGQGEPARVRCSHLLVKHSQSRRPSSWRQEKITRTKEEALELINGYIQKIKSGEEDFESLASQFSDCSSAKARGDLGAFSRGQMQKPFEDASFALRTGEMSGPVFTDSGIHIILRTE
TDP1 inh: qHTS Assay for Inhibitors of Tyrosyl-DNA Phosphodiesterase (TDP1); recombinant TDP1, AlphaScreen DNA substrate cleavage; Potency, µM (series often up to 130 µM), usual class: inhibitors; 0.28% of 350,000 active; further: nearly all actives have a fitted effect of over 40% in size
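Recombinant human Tdp1 (E. coli-expressed, 1 nM final) preincubated with compounds 15 min at room temperature, then 5'-biotin/3'-phosphotyrosine-FITC DNA substrate (15 nM final) added for 5 min. AlphaScreen beads (10 ug/ml final) added 10 min; cleavage lowers signal.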
VDR inhibitor: Inhibitors of the vitamin D receptor (VDR): qHTS. Vitamin D3 receptor (Homo sapiens), P11473. VDR-SRC2-3 peptide fluorescence polarization, 2 h. Potency, µM, most hits filed as inhibitors. 0.93% of 400,000 active. AID 504847, 2011
Target sequence (P11473 whole entry, looked up): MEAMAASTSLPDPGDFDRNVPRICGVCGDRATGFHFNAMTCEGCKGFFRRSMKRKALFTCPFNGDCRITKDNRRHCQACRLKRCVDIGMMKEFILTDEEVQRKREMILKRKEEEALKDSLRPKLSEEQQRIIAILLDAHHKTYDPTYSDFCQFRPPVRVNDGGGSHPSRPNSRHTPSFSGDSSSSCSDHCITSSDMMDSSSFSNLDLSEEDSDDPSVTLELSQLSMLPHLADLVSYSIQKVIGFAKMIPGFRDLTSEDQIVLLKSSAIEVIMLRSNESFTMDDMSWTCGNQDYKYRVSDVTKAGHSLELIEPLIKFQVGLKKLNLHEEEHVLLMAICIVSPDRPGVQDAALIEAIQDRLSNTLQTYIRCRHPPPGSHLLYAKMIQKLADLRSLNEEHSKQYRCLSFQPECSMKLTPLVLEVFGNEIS
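Compounds are added to VDR with labelled SRC2-3 coactivator peptide and held 2 h at room temperature. Inhibition of the VDR–peptide interaction is then read as a change in fluorescence polarization.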
S-ASM inh: Inhibitors of Secretory Acid Sphingomyelinase (S-ASM): qHTS; Sphingomyelin phosphodiesterase (Homo sapiens), P17405; placental ASM, HMU-PC fluorogenic substrate, 60 min; Potency, µM (top dose mostly 57.5 µM), usual class: inhibitors; 0.006% of 340,000 active
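Steps: dispense placental human ASM, pin compound, wait 10 min at room temperature, add HMU-PC0 substrate at 9 uM final, incubate 60 min at 37 °C, add stop solution raising pH to 10, read fluorescence.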
Large screens that a line does not name were inactive; ! = not active in a repeat. In the library only some 3.1% were active in any assay of this set; here they are far more common. Unless noted, the call rests on the fitted dose curve; in most records, active means well fitted curve in the direction sought with a large enough effect; inconclusive means small, poorly fitted or top-dose-only effect, or another doubt; inactive means no such curve, though single readings can be large; an effect the other way counts as inactive or inconclusive.

CCN(CC)S(=O)(=O)c1ccc(Cl)c(NC(=S)NC(=O)C2CCCC2)c1	none
COc1cc(NC(=S)NCCN2CCOCC2)cc(OC)c1OC	none
Cc1cn(C2CC3OCC(NC(=O)C(NC(=O)OC(C)(C)C)C(C)OCc4ccccc4)C3O2)c(=O)[nH]c1=O (stereo unspecified)	none (no result: Tb PFK inh, PLK1 PBD inh, S-ASM inh)
CCCC(=O)N1CCc2cc(OC)c(OC)cc2C1COc1ccc2c(C)cc(=O)oc2c1 (stereo unspecified)	none (no result: Tb PFK inh, PLK1 PBD inh, S-ASM inh)
Clc1ccccc1-c1nc(-n2ccnc2)c2ccccc2n1	VDR inhibitor 56µM (no result: Tb PFK inh, PLK1 PBD inh, Pin1 inh, TDP1 inh, S-ASM inh)
O=C(CNC(=O)c1ccc(N2C(=O)c3ccccc3C2=O)cc1)OCC(=O)c1ccccc1	PLK1 PBD inh 24µM
Nc1ccc(-c2nc3ccccc3o2)cc1	none (no result: TDP1 inh)
Cn1nc(-c2ccccc2)c(CO)c1Oc1ccc(F)cc1	PLK1 PBD inh 11µM, VDR inhibitor inconclusive
COc1ccc(Cc2nnc(NS(=O)(=O)c3ccc(Cl)cc3)s2)cc1OC	PLK1 PBD inh 30µM
CC1=C(c2ccc(C)cc2)S(=O)(=O)N(Cc2ccc(C(=O)Nc3ccc(C)c(F)c3)cc2)C1=O	none (no result: Tb PFK inh, PLK1 PBD inh, S-ASM inh)
O=C(Cc1ccccc1)NC(NNc1ccccc1)(C(F)(F)F)C(F)(F)F	PLK1 PBD inh 27µM, VDR inhibitor inconclusive
Cc1cc(N2C(=O)C=CC2=O)c([N+](=O)[O-])cc1C	Tb PFK inh inconclusive, PLK1 PBD inh 6µM, VDR inhibitor 32µM
CN(C)CCCN1c2ccccc2CCc2ccc(Cl)cc21	none
Cc1ccc(NS(=O)(=O)c2c(C(=O)N3CCCCCC3)c(C)n(C)c2C)cc1F	none (no result: Tb PFK inh, PLK1 PBD inh, S-ASM inh)
O=C(N/N=C/c1c(Cl)cccc1Cl)c1ccc(-n2cnnn2)cc1	TDP1 inh 56µM
O=C(O)Cc1c[nH]c2ccc(O)cc12	VDR inhibitor 50µM! (no result: Tb PFK inh)
Cc1ccc(NC(=O)CCCN2C(=O)c3cccc4cccc(c34)C2=O)cc1	PLK1 PBD inh 27µM
CCN(c1ccccc1)c1nnc(NC(=O)Nc2cccc(Br)c2)s1	none (no result: Tb PFK inh, PLK1 PBD inh, S-ASM inh)
COCC1CCN(Cc2cn[nH]c2-c2ccc(OC)cc2F)C1 (stereo unspecified)	none
COc1ncc2nc(-c3ccc(F)cc3)c(=O)n(Cc3ccc(F)cc3)c2n1	none (no result: Tb PFK inh, PLK1 PBD inh, Pin1 inh, TDP1 inh, S-ASM inh)
O=c1[nH]c(-[n+]2ccccc2)c(/C=N/NC([S-])=Nc2ccccc2)s1	Pin1 inh inconclusive
COc1ccc(N2C(=O)CC(Sc3nnc(-c4ccccc4F)n3C)C2=O)cc1 (stereo unspecified)	PLK1 PBD inh 23.8µM
CCc1ccc(NC(=O)Cn2c(=O)n(CCCCC(=O)NCCc3ccc(Cl)cc3)c(=O)c3ccccc32)cc1	none (no result: Tb PFK inh, PLK1 PBD inh, S-ASM inh)
Cc1ccc(CCNC(=O)C2CCCN(S(=O)(=O)c3c(C)nn(C)c3C)C2)cc1 (stereo unspecified)	PLK1 PBD inh 27µM
O=C(O)Cn1cc(C(=S)N2CCCCC2)c2ccccc21	PLK1 PBD inh 15µM
COc1ccccc1NC(=O)CSc1nc2c(oc3ccccc32)c(=O)n1-c1ccc(C)cc1	none (no result: Tb PFK inh, PLK1 PBD inh, S-ASM inh)
Cc1ccc(-c2cn3nc(N4CCCC(C(=O)Nc5ccc(F)cc5)C4)sc3n2)cc1 (stereo unspecified)	none (no result: Tb PFK inh, PLK1 PBD inh, S-ASM inh)
Cc1ccccc1NCc1ccc(O)c2ncccc12	PLK1 PBD inh 3µM, VDR inhibitor inconclusive
Cc1ccc2c(c1)-c1c(cnn1CC(=O)N1CCN(c3cccc(C(F)(F)F)c3)CC1)CO2	none (no result: Tb PFK inh, PLK1 PBD inh, S-ASM inh)
O=C1CCc2cc(S(=O)(=O)Nc3cc(F)cc(Cl)c3)c(F)cc2N1	none (no result: Tb PFK inh, PLK1 PBD inh, VDR inhibitor, S-ASM inh)
